Experimental data reported in PubChem BioAssay (EPA / NIEHS).
Active and inactive are the calls of the source. How the source made its calls: active means hit-call score of the fitted dose curve at least 0.9, where 1 is the maximum; inactive means score below 0.9.

Assay: STM_H9_OrnithineISnorm_perc: Stemina devTOX quickPredict H9 human embryonic stem cell (hESC)-based Assay for Ornithine (ORN) Metabolite Biomarker, Normalized (AID 2283712);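 further: ornithine released into spent medium during last day measured by mass spectrometry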
Outline: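 Ornithine in spent medium from the last 24 h of a 72 h exposure, deproteinised and quantified by UPLC-HRMS against an isotope-labelled internal standard, expressed relative to 0.1% DMSO. Pluripotent H9 cells; compound refreshed every 24 h.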

Compound	outcome	AC50
CCCCCCCCCC[N+](C)(C)[O-]	inactive	
CCCC[C@H]1CN(CC2CCOCC2)C(=O)OC12CCN(C1(C)CCN(C(=O)c3c(C)ncnc3C)CC1)CC2	inactive	
NC(=Nc1ccccc1)Nc1ccccc1	inactive	
Cc1cc(Cc2ccc(N)c(C)c2)ccc1N	inactive	
Cc1ccc(-c2cc(C(F)(F)F)nn2-c2ccc(S(N)(=O)=O)cc2)cc1	inactive	
CCc1nc(N)nc(N)c1-c1ccc(Cl)cc1		30.7 µM (active)
CCC(C)N(C)C(=O)c1cc2ccccc2c(-c2ccccc2Cl)n1 (centres undefined)	inactive	
O=C(Oc1ccccc1)c1cccc(C(=O)Oc2ccccc2)c1	inactive	
CCCCCCCCCCCCCCCCO	inactive	
